Measured values published in PubChem BioAssay (NCI).
This is part of a sample that, as a whole, favours compounds with a hit. Of some 83,000 tested, about 20% had one in any assay.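 Growth was measured after 48 h exposure to one concentration of compound in 96-well plates. Values under 10 count as active.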 Values without a mark were called inactive. Activity calls are given as the source filed them.

Legend:
Experiment in all cases: NCI-60 one-dose screen, 48 h (100 = growth as untreated, 0 = no growth, -100 = all killed)
Conditions in all cases: 10 µM unless noted
[1] = tested on: DU-145 prostate
[2] = tested on: K-562 leukemia
[3] = tested on: MALME-3M melanoma
[4] = tested on: MDA-MB-231 breast
[5] = tested on: RXF 393 renal
[6] = tested on: SF-268 CNS
[7] = tested on: SF-295 CNS
[8] = tested on: SF-539 CNS
[9] = tested on: UACC-257 melanoma
[10] = tested on: M14 melanoma
[11] = tested on: HCT-15 colon
[12] = tested on: HT29 colon
[13] = tested on: SNB-75 CNS
[14] = tested on: SNB-19 CNS
[15] = tested on: U251 CNS
[16] = tested on: PC-3 prostate
[17] = tested on: SK-MEL-5 melanoma
[18] = tested on: UACC-62 melanoma
[19] = tested on: LOX IMVI melanoma
[20] = tested on: SK-MEL-28 melanoma

Row | Compound | growth [1] | growth [2] | growth [3] | growth [4] | growth [5] | growth [6] | growth [7] | growth [8] | growth [9] | growth [10] | growth [11] | growth [12] | growth [13] | growth [14] | growth [15] | growth [16] | growth [17] | growth [18] | growth [19] | growth [20]
1 | C=CCOc1cccc(/C=C2\SC(=Nc3ccc(O)cc3)NC2=O)c1 | 5.29% (active) | 5.21% (active) | 58.3% | -12.1% (active) | -12.8% (active) | 19.3% | 7.15% (active) | -38.1% (active) | 68.4% | 9.92% (active) | 10.1% | 11.7% | -18.6% (active) | 30.9% | 13.1% | 13.9% | -39% (active) | 34.7% | 8.94% (active) | 69.7%
2 | Cc1cnc(Nc2ccc(N3CCN(C)CC3)cc2)nc1Nc1ccc(Cl)c(NS(=O)(=O)C(C)(C)C)c1 | 13.4% | 7.56% (active) | 19.3% | 4.33% (active) | -78.2% (active) | 15.7% | 26.1% | -36.4% (active) | 5.3% (active) | 8.84% (active) | 4.29% (active) | -31.1% (active) | -36.8% (active) | 53.1% | 24.2% | 39.4% | -8.43% (active) | 16.1% | -84.4% (active) | 35.2%
3 | CC(C)n1nc(C#Cc2cccc(NC(=O)c3cccc(C(F)(F)F)c3)c2)c2c(N)ncnc21 | -22.9% (active) | -22.6% (active) | -39% (active) | -81.9% (active) | -76.8% (active) | 3.1% (active) | -14.9% (active) | -73.9% (active) | -18.2% (active) | -44% (active) | -3.07% (active) | -11.7% (active) | -66.2% (active) | 5.79% (active) | 2.84% (active) | 16.4% | -61.4% (active) | -56.1% (active) | -91.8% (active) | -27.9% (active)
4 | CN(C)c1ccc(/C=C/c2c(F)cccc2F)cc1 | 105% | 115% | 90.1% | 110% | 108% | 93.7% | 96.6% | 98.3% | 89% | 93.2% | 98.6% | 92.3% | 88.4% | 105% | 89.9% | 81.7% | 94.9% | 97.9% | 88.1% | 109%
5 | O=C(/C=C/C12c3ccccc3C(c3ccccc31)C1C(=O)NC(=O)C12)c1ccc(Cl)cc1 (stereo not given) | 8.95% (active) | 8.8% (active) | -37.4% (active) | -24.4% (active) | -75.8% (active) | 29.9% | 4.52% (active) | -34.2% (active) | 25.3% | 8.03% (active) | -43.1% (active) | 7.13% (active) | 8.43% (active) | 17.3% | -10.9% (active) | 21.7% | -61.5% (active) | -18.3% (active) | -87.9% (active) | -32.1% (active)
6 | Fc1ccc(Nc2ccc3cc(OCCCN4CCOCC4)ccc3n2)cc1F | 64.2% | -12% (active) | 42.6% | -40.9% (active) | 61.1% | 59.3% | 19.7% | 37.5% | 30.4% | -6.62% (active) | 28.7% | -6.89% (active) | 48.6% | 64.9% | 41.7% | 45.2% | 60% | -19.8% (active) | -46.9% (active) | 43.4%
7 | N#Cc1c(-c2ccc(C(F)(F)F)cc2)cc(N2CC(O)C2)n2c1nc1ccccc12 | 71.4% | 110% | -3.85% (active) | 39.2% | 21.5% | 32.7% | 28.1% | 36.2% | 51.9% | 80.6% | 85.7% | 74% | -18.5% (active) | 24.8% | 40.2% | 39.6% | 67.5% | 33.9% | 53.2% | 59.7%
8 | NC(=S)c1csc(CCNC(=O)c2ccccc2)n1 | 129% | 110% | 125% | 107% | 128% | 111% | 96.9% | 114% | 94.2% | 110% | 100% | 107% | 97.7% | 107% | 97.6% | 96.6% | 115% | 105% | 110% | 108%
9 | C=C1C(=O)O[C@H]2[C@H]1CC/C(COC(=O)/C=C/C(=O)NCc1ccc(Cn3c(=O)sn(-c4ccccc4)c3=O)cc1)=C\CC[C@@]1(C)O[C@@H]21 | 8.63% (active) | -0.361% (active) | -57.8% (active) | -39.9% (active) | -86.6% (active) | -6.21% (active) | 100% | -39.1% (active) | -11.4% (active) | -36% (active) | 32.9% | -46.6% (active) | 70.7% | 61.8% | 20.7% | 57.1% | -27.8% (active) | -80.8% (active) | -85.2% (active) | -40.1% (active)
10 | CCn1c(Sc2nnc(NC(=O)CCN3CCCC3)s2)nc2c1c(=O)n(C)c(=O)n2C | 104% | 102% | 107% | 103% | 110% | 102% | 107% | 98.4% | 102% | 107% | 104% | 107% | 97.8% | 104% | 95.3% | 103% | 104% | 101% | 99.9% | 111%
11 | COc1ccccc1NC(=O)Nc1ccc(-c2nc3ccccc3o2)cc1 | 101% | 83.4% | 95.3% | 98.5% | 108% | 104% | 96.8% | 96.7% | 101% | 102% | 96.9% | 132% | 109% | 94.8% | 93.6% | 95.6% | 92.6% | 98.7% | 97.9% | 111%
12 | CC(C)(C)c1ccc(C(=O)Nc2sc3c(c2C(N)=O)CCC(=O)C3)cc1 | 24.7% | 4.82% (active) | -53.4% (active) | -59.5% (active) | -22.4% (active) | -2.29% (active) | -48.3% (active) | -77.8% (active) | -30.4% (active) | -49.2% (active) | -29.3% (active) | 3.24% (active) | -49.3% (active) | 15.2% | -43.8% (active) | -5.7% (active) | -81.2% (active) | -36.7% (active) | -55.1% (active) | -14.9% (active)
13 | COC(=O)Nc1nc2ccc(C(=O)C3CC3)cc2[nH]1 | 1.8% (active) | -15.1% (active) | 63.2% | 22.8% | 4.26% (active) | 29.7% | -38.5% (active) | -27.5% (active) | 27.5% | 7.18% (active) | -1.31% (active) | 1.32% (active) | 9.46% (active) | 13.5% | 12.8% | 14.7% | 8.13% (active) | 30.3% | 34.7% | 49%
14 | Cl.Fc1c[c-]c(-c2ccccn2)c(F)c1.[Pt].c1ccc([PH+](C[PH+](c2ccccc2)c2ccccc2)c2ccccc2)cc1 | -94.8% (active) | -18.5% (active) | -92.9% (active) | -83.8% (active) | -91.6% (active) | -70% (active) | -87.6% (active) | -86.4% (active) | -48.6% (active) | -87.1% (active) | -80.1% (active) | -64.7% (active) | -95.5% (active) | -88.9% (active) | -77.1% (active) | -57.7% (active) | -98.2% (active) | -82.3% (active) | -88.9% (active) | -92.5% (active)
15 | O=C1Nc2ccccc2/C1=N/N=C/c1ccsc1 | 111% | 89.9% | 103% | 92.5% | 111% | 101% | 108% | 103% | 104% | 105% | 98% | 112% | 87.8% | 95.5% | 104% | 107% | 101% | 93% | 95.1% | 110%
16 | CSc1ccc(Cl)c(C(=O)Nc2sccc2C(N)=O)c1 | 102% | 110% | 141% | 99% | 60.2% | 93.7% | 123% | 99.8% | 104% | 123% | 98.8% | 118% | 105% | 80.6% | 94.3% | 83.8% | 95% | 81.1% | 100% | 102%
